The values that follow come from PubChem BioAssay.

The source made the active and inactive calls.

A short description of assay [1]: optical density shifts of acrAB sulA E. coli – strain DRC41, OD650, 48 h, E. coli filamentation inducer project, primary screen (AID 1152).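 Further: E. coli MC1000 strain DRC41 lacking acrAB efflux pump and sulA.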 The settings on record: higher = more signal, called active from +8 up or from −8 down.
The nature of assay [2]: probe aLefty1 binding on compound microarray – biochemical, small-molecule microarray, 635/667 nm fluorescence, primary screen (AID 1153).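 Further: score merges spot fluorescence with signal-to-noise ratio from the scanned slide images.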 To be noted: higher = more signal.
A short description of assay [3]: plasmodial surface anion channel blockers, osmotic lysis – cell-based, P. falciparum Indochina, OD700, 1 h, primary screen (AID 1154). The settings on record: P. falciparum Indochina infected RBC osmotic lysis, higher = more signal, called active from +8 up or from −8 down.
Assay [4] can be described thus: plasmodial surface anion channel blockers, osmotic lysis – cell-based, P. falciparum Indochina, OD700, 2 h, primary screen (AID 1155).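 Further: lysis reports solute entry through the parasite surface anion channel PSAC.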 To be noted: P. falciparum Indochina infected erythrocytes, higher = more signal, called active from +8 up or from −8 down.
A short description of assay [5]: changes in parasitized red cell lysis, either direction – P. falciparum Indochina, OD700, 3 h, PSAC antagonist project, primary screen (AID 1156). The settings on record: P. falciparum-infected erythrocytes, osmotic lysis, higher = more signal, called active from +8 up or from −8 down.
Assay [6] is described as follows: plasmodial surface anion channel blockers, osmotic lysis – cell-based, P. falciparum Indochina, OD700, 18 h, primary screen (AID 1157). To be noted: P. falciparum Indochina infected erythrocytes, osmotic lysis OD700, 18 h; higher = more signal, called active from +8 up or from −8 down.
The nature of assay [7]: S6 kinase pathway phospho-S6 level changes – cell-based, A549, cytoblot, luminescence, serum-stimulated, primary screen (AID 1158).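 Further: serum-stimulated A549 lung adenocarcinoma cells; signal is phosphorylated S6 detected by cytoblot immunostaining with HRP secondary.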 To be noted: 5 h, higher = more signal.
Assay [8] addresses NADPH oxidase 2 (Homo sapiens) (UniProt P04839). The assay can be described thus: compounds shifting NOX2 Amplex Red fluorescence – cell-based, HEK293-NOX2, PMA-stimulated, NOX inhibitor project, primary screen (AID 1159). Further: test concentration not given here. To be noted: 45 min, higher = more signal, called active from +8 up or from −8 down.
Assay [9] deals with NADPH oxidase 4 (Homo sapiens) (UniProt Q9NPH5). The assay can be described thus: compounds shifting NOX4 Amplex Red fluorescence – cell-based, HEK293-NOX4, tetracycline-induced, NOX inhibitor project, primary screen (AID 1160). To be noted: HEK293-NOX4, Amplex Red H2O2 fluorescence, 45 min; higher = more signal, called active from +8 up or from −8 down.
Chain of NADPH oxidase 4 (Homo sapiens) (Q9NPH5 whole entry, looked up): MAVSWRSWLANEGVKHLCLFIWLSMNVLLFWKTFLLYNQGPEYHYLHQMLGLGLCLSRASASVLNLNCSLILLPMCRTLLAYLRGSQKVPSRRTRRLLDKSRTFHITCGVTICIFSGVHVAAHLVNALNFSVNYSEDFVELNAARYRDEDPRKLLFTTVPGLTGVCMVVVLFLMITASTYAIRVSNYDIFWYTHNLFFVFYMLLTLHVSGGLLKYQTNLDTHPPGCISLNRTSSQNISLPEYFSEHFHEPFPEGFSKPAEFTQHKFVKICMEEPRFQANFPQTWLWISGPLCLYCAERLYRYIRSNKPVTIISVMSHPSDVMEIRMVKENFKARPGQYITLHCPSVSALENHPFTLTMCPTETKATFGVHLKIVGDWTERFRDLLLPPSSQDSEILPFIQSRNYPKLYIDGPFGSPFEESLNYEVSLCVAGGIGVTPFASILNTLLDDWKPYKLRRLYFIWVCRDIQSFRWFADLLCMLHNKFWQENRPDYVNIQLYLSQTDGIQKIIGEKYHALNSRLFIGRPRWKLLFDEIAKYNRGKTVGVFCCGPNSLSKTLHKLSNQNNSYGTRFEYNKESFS
The target in assay [10] is NADPH oxidase 5 (Homo sapiens) (UniProt Q96PH1). The assay can be described thus: compounds shifting NOX5 Amplex Red fluorescence – cell-based, HEK293-NOX5, NOX inhibitor project, primary screen (AID 1161). The settings on record: HEK293-NOX5, ionomycin, 45 min, higher = more signal.
Chain of NADPH oxidase 5 (Homo sapiens) (Q96PH1 whole entry, looked up): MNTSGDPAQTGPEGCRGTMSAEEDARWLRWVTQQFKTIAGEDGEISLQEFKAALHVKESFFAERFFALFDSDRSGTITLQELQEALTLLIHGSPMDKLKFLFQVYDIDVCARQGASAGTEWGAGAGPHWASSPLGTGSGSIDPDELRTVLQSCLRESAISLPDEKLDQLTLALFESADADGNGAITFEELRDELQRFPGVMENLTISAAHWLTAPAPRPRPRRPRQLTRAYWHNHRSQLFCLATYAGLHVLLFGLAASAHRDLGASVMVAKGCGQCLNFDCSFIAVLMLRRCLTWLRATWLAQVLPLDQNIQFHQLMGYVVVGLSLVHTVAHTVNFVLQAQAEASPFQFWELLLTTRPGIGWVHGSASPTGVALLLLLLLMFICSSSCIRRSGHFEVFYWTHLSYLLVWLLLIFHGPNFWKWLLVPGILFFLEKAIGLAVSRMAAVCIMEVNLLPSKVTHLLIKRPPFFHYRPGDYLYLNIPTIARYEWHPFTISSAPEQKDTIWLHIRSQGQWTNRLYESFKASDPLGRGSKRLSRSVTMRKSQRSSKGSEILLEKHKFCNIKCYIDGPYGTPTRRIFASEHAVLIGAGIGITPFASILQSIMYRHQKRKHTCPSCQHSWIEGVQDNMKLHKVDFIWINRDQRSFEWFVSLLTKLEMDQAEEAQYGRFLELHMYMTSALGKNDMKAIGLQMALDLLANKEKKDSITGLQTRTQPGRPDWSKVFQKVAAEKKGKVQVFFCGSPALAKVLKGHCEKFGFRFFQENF

Chain of NADPH oxidase 2 (Homo sapiens) (P04839 whole entry, looked up): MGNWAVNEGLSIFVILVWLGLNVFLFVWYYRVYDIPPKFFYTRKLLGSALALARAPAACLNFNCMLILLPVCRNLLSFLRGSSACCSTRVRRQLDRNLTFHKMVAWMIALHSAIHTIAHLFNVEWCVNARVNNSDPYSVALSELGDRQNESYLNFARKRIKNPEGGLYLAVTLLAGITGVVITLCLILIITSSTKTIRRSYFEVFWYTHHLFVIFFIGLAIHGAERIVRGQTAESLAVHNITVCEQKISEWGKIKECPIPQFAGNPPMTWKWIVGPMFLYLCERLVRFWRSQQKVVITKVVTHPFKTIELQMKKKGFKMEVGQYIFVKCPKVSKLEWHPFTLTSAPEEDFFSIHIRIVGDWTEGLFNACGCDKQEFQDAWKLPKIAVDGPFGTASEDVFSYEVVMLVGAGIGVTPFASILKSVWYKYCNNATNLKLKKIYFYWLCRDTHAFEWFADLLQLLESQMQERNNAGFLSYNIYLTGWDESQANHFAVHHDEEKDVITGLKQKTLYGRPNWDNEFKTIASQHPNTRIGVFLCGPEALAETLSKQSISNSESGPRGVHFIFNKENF

Consider `COCCOC(=O)N1C(=O)[C@@]2(c3cc(C#CC4=CCCCC4)ccc31)[C@H](c1ccccc1OCCO)N1[C@H](c3ccccc3)[C@H](c3ccccc3)OC(=O)[C@H]1[C@@H]2C(=O)Nc1nc2ccccc2s1`, for which the z-score in assay [1] was -0.541 (inactive); in assay [3], 3.53 (inactive); in assay [4], 1.72 (inactive); in assay [5], -0.507 (inactive); in [6], 1.54 (inactive); in [7], -0.168. The z-score in assay [8] was 1.59 (inactive); in assay [9], 0.571 (inactive); in assay [10], 1.41. Further, in assay [2], the composite z-score worked out at 0.287.

Turning to `C=C(/C(=C/C[C@H](OC(C)=O)c1ccccc1OCCO)c1cc(C(=O)OC)ccc1OC)C(C)C`, the z-score in assay [1] was 0.483 (inactive); in assay [3], 5.75 (inactive); in assay [4], 0.195 (inactive); in assay [5], 1.85 (inactive); in assay [6], -1.19 (inactive); in [7], 1.09. The z-score is 0.137 (inactive) in [8], 0.264 (inactive) in assay [9] and -2.12 in assay [10]. The composite z-score in [2] is -0.157.

With `C=CCN1C(=O)[C@@]2(CCS(=O)(=O)c3ccccc3)N=C(c3ccc(OCCCO)cc3)O[C@H]2c2ccccc21`, the z-score in assay [1] is -0.135 (inactive); in assay [3], 29.9 (active); in [4], 25.2 (active); in assay [5], 1.73 (inactive); in assay [6] it was 6.35 (inactive); in assay [7], 1.06. Moreover, the figures for the z-score in assay [8], in assay [9] and in assay [10] were -1.42 (inactive), 1.35 (inactive) and -0.428, respectively. Besides, the composite z-score in assay [2] is 0.235.

Take `CCCCN1CC=CC23O[C@@H]4/C=C\CCC(C)OC(=O)C4[C@H]2C(=O)N(C(CO)C(C)C)[C@@H]3C1=O` (stereo not given in full): the z-score was -0.0695 (inactive) in assay [1]; 1.65 (inactive) in assay [3]; -0.361 (inactive) in [4]; 0.826 (inactive) in [5]; 0.406 (inactive) in assay [6]; 1.81 in [7]. Moreover, the z-score in [8] was 1.4 (inactive); in assay [9], -0.506 (inactive); in assay [10] it was 2.14. In assay [2], this molecule displayed a composite z-score of 0.13.

On to `COC(=O)[C@@]1(Cc2ccccc2N=[N+]=[N-])N=C(c2ccc(OCCCO)cc2)O[C@H]1c1ccccc1N=[N+]=[N-]`, for which the z-score in assay [1] was 1.24 (inactive); in [3] it was 24.9 (active); in assay [4], 13.3 (active); in assay [5], 0.531 (inactive); in assay [6], 3.93 (inactive); in assay [7] it was 0.342. Besides, the z-score was -1.58 (inactive) in assay [8], 0.802 (inactive) in assay [9] and -0.833 in assay [10]. The composite z-score in assay [2] came to 0.373.

Regarding `O=C1C2C=CC(C(O)c3ccc(F)cc3)N(n3cnnc3)C2C(=O)N1Cc1ccccc1` (stereo not given), the z-score in assay [1] was -0.792 (inactive); in [3], 0.138 (inactive); in assay [4] it was -0.995 (inactive); in assay [5], 0.987 (inactive); in assay [6] it was -2.02 (inactive); in [7], 1.2. Moreover, the results for the z-score in [8], in assay [9] and in [10] were -3.1 (inactive), -1.12 (inactive) and -4.43, respectively. Also, in assay [2], the composite z-score was determined as 0.041.

On to `CO[C@H]1O[C@H](CO)[C@@H](OC(=O)Nc2ccccc2-c2ccccc2)[C@H](OC(=O)Nc2ccc3c(c2)OCO3)[C@H]1OC(=O)Nc1ccc2c(c1)OCO2`, for which the z-score is 1.27 (inactive) in [1]; 6.03 (inactive) in assay [3]; 1.08 (inactive) in assay [4]; 0.52 (inactive) in assay [5]; 0.666 (inactive) in assay [6]; -0.0053 in assay [7]. Moreover, the z-score is -2.21 (inactive) in assay [8], -1.18 (inactive) in [9] and -2.42 in assay [10]. The molecule further gave a composite z-score in assay [2] of 0.809.

Take `COC1OC[C@]2(C)[C@H]3C4=C(CN2C(=O)OC(C)(C)C)[C@H](C)C(CO)C(CO)C4CC[C@@H]13` (stereo not given in full): the z-score is -0.787 (inactive) in assay [1]; 0.884 (inactive) in assay [3]; -0.0719 (inactive) in [4]; 0.394 (inactive) in assay [5]; 0.494 (inactive) in assay [6]; 0.15 in [7]. Moreover, the z-score in assay [8] was -1.39 (inactive); in assay [9], -0.651 (inactive); in assay [10] it was -2.12. Also, the composite z-score in assay [2] worked out at 1.13.

Turning to `COC(=O)[C@@]1(Cc2ccccc2)[C@H]2c3cc(C(=O)N(C)C)n(CCc4ccc(O)c(OC)c4)c3C[C@H]2CN1C(=O)c1ccccc1`, the z-score in assay [1] is -0.873 (inactive); in assay [3], 0.318 (inactive); in assay [4], 0.277 (inactive); in assay [5], -0.692 (inactive); in [6], 0.667 (inactive); in [7], -0.565. In addition, the results for the z-score in assay [8], in assay [9] and in [10] were 0.0564 (inactive), -0.485 (inactive) and -0.207, respectively. The same molecule returned a composite z-score in assay [2] of 1.11.

On to `CCC[C@@H]1C[C@@]1(CCC)[C@@H](NC(=O)OCc1ccccc1)c1ccc(-c2ccccc2)cc1`, for which the z-score in assay [1] was -1.07 (inactive); in [3], 3.2 (inactive); in [4] it was 0.81 (inactive); in assay [5], -0.221 (inactive); in [6], 0.224 (inactive); in assay [7], 0.542. Further, the z-score was -0.648 (inactive) in assay [8], -1.45 (inactive) in [9] and 0.0161 in [10]. Besides, the composite z-score in [2] was found to be 0.545.

Consider `Cc1ccc(S[C@]2(C(=O)O)CC(=O)N(Cc3ccccc3Cl)[C@@H]2c2ccc(CO)cc2I)cc1`, for which the z-score is -0.754 (inactive) in assay [1]; 8.88 (active) in assay [3]; 1.4 (inactive) in assay [4]; 0.767 (inactive) in assay [5]; 0.744 (inactive) in [6]; -0.0366 in assay [7]. Besides, the z-score is 3.66 (inactive) in assay [8], -2.51 (inactive) in assay [9] and -0.915 in [10]. For the same molecule, the composite z-score in [2] is -0.814.

Take `CC(=O)c1ccc(C(O)C2C=CC3C(=O)N(c4ccccc4)C(=O)C3N2Nc2ccc(C#N)cc2)cc1` (stereo not given): the z-score in assay [1] is -1.54 (inactive); in assay [3], 18 (active); in [4], 2.58 (inactive); in assay [5], 1.27 (inactive); in assay [6], 1.44 (inactive); in [7], -1.15. The z-score is -2.48 (inactive) in assay [8], -5.89 (inactive) in assay [9] and -4.43 in [10]. The composite z-score in [2] came to 0.192.
